Source: PubChem BioAssay (NCI)
“And” between values parts separate entries of the source, which are not always exact repeats. Equal entries are not always repeated. Compounds without any hit were thinned out: in the full panel of roughly 83,000, 20% have a hit.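 Activity criterion: percent growth below 10, measured after cells in 96-well plates were exposed to a single compound concentration for 48 hours.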 The source made the active and inactive calls.

How the values were obtained:
Assay in all cases: NCI-60 one-dose screen, 48 h (100 = growth as untreated, 0 = no growth, -100 = all killed)
Settings in all cases: 10 µM unless noted
HT29 colon = tested on: HT29 colon
SNB-19 CNS = tested on: SNB-19 CNS
U251 CNS = tested on: U251 CNS
PC-3 prostate = tested on: PC-3 prostate
SK-MEL-5 melanoma = tested on: SK-MEL-5 melanoma
UACC-62 melanoma = tested on: UACC-62 melanoma
LOX IMVI melanoma = tested on: LOX IMVI melanoma
SK-MEL-28 melanoma = tested on: SK-MEL-28 melanoma
SNB-75 CNS = tested on: SNB-75 CNS

Measured: growth

Oc1cc(N2CC2)c(O)cc1N1CC1
active: HT29 colon 1.49% | U251 CNS -2.16% | SK-MEL-5 melanoma -95% | UACC-62 melanoma -67.2% | LOX IMVI melanoma 1.44% | SK-MEL-28 melanoma -50.9%
inactive: SNB-19 CNS 26.8% | PC-3 prostate 25%

O=NN(c1ccccc1)c1ccccc1
inactive: HT29 colon 119% | SNB-75 CNS 101% | SNB-19 CNS 106% | U251 CNS 99.2% | PC-3 prostate 98% | SK-MEL-5 melanoma 98.6% | UACC-62 melanoma 95.4% | LOX IMVI melanoma 100% | SK-MEL-28 melanoma 114%

CCCCCCCCCCCCCCCC[n+]1ccccc1
active: HT29 colon -68.2% and -58.8% | SNB-75 CNS -77.3% and -40.5% | SNB-19 CNS -88.4% and -62.6% | U251 CNS -90.4% and -76.3% | PC-3 prostate -48.7% and -80.9% | SK-MEL-5 melanoma -100% and -94.8% | UACC-62 melanoma -68% and -46.2% | LOX IMVI melanoma -72.9% and -79.8% | SK-MEL-28 melanoma -55% and -30.7%

CC1=C2[C@H]3OC(=O)[C@@H](C)[C@@H]3CC[C@@]2(C)C=CC1=O
inactive: HT29 colon 118% | SNB-75 CNS 88.3% | SNB-19 CNS 110% | U251 CNS 101% | PC-3 prostate 50.5% | SK-MEL-5 melanoma 112% | UACC-62 melanoma 93% | LOX IMVI melanoma 99.1% | SK-MEL-28 melanoma 122%

O=C=Nc1ccc(Br)cc1
inactive: HT29 colon 118% | SNB-75 CNS 99.1% | SNB-19 CNS 111% | U251 CNS 110% | PC-3 prostate 78.8% | SK-MEL-5 melanoma 81% | UACC-62 melanoma 97.4% | LOX IMVI melanoma 106% | SK-MEL-28 melanoma 110%

CCOC(=O)c1c(SC)nc(-c2ccc(Cl)cc2)sc1=N
active: UACC-62 melanoma 5.48% [100 µM] and 7.26% [100 µM]

N#CC(C#N)=Cc1cccc(F)c1
inactive: HT29 colon 104% | SNB-19 CNS 100% | U251 CNS 103% | PC-3 prostate 100% | SK-MEL-5 melanoma 101% | UACC-62 melanoma 98.2% | LOX IMVI melanoma 98.9% | SK-MEL-28 melanoma 111%

COC12CC3(C)C(C4=CC(=O)OC4)CCC3(O)C3CCC4=CC(=O)CCC4(CO1)C32 (stereo not drawn)
inactive: HT29 colon 103% | SNB-75 CNS 90.6% | SNB-19 CNS 107% | U251 CNS 103% | SK-MEL-5 melanoma 106% | UACC-62 melanoma 99.6% | LOX IMVI melanoma 102% | SK-MEL-28 melanoma 122%

Cc1ccc(N2CCN(CCC#N)CC2)cc1
inactive: HT29 colon 103% | SNB-75 CNS 79.5% | SNB-19 CNS 87.9% | U251 CNS 97.8% | PC-3 prostate 92.5% | SK-MEL-5 melanoma 82% | UACC-62 melanoma 98.6% | LOX IMVI melanoma 101% | SK-MEL-28 melanoma 98.7%

COc1ccc(O)c2c(=O)c3c(OC)cc4c(c3oc12)[C@@H]1C=CO[C@@H]1O4
inactive: HT29 colon 54.3% | SNB-75 CNS 38.5% | SNB-19 CNS 81% | U251 CNS 73.4% | PC-3 prostate 76.7% | SK-MEL-5 melanoma 25.9% | LOX IMVI melanoma 72.6% | SK-MEL-28 melanoma 98.2%
active: UACC-62 melanoma 7.2%

O=NN1CCCCC1
inactive: HT29 colon 103% | SNB-75 CNS 82.6% | SNB-19 CNS 97.8% | U251 CNS 111% | PC-3 prostate 110% | SK-MEL-5 melanoma 106% | UACC-62 melanoma 97.1% | LOX IMVI melanoma 100% | SK-MEL-28 melanoma 110%

CCC(=O)C(CC(C)[N+](C)(C)C)(c1ccccc1)c1ccccc1 (stereo not drawn)
inactive: HT29 colon 108% | SNB-75 CNS 93.8% | SNB-19 CNS 96.8% | U251 CNS 97.9% | PC-3 prostate 103% | SK-MEL-5 melanoma 97.2% | UACC-62 melanoma 101% | LOX IMVI melanoma 96.7% | SK-MEL-28 melanoma 106%

NNC(=S)N/N=C(\C(=O)Nc1cccc(O)c1)C1C(=O)NC(=S)NC1=O
inactive: UACC-62 melanoma 90.4% [100 µM] and 91% [100 µM]

CCOC(=O)C1C(c2ccco2)C2(C#N)C(=N)OC1(C)C2(C#N)C#N (stereo not drawn)
inactive: UACC-62 melanoma 62% [100 µM] and 20.8% [100 µM]

CCN1C(=O)NC(=O)C(C)(N2C(=O)c3c(F)c(F)c(F)c(F)c3C2=O)C1=O (stereo not drawn)
inactive: SNB-75 CNS 64.6% | SNB-19 CNS 49.3% | PC-3 prostate 12.3% | SK-MEL-5 melanoma 54.1% | UACC-62 melanoma 10.4%
active: HT29 colon 6.44% | U251 CNS -25.4% | LOX IMVI melanoma -13.9% | SK-MEL-28 melanoma -45.5%

O=Cc1cn(Cc2ccccc2)c2ccccc12
inactive: HT29 colon 92% | SNB-75 CNS 67.8% | SNB-19 CNS 93.8% | U251 CNS 68.5% | PC-3 prostate 95% | UACC-62 melanoma 32.6% | LOX IMVI melanoma 79.4% | SK-MEL-28 melanoma 216%

Cc1ccccc1-n1c(/C=C\c2ccccn2)nc2ccccc2c1=O
inactive: HT29 colon 79.7% | SNB-75 CNS 44.9% | SNB-19 CNS 87.9% | PC-3 prostate 56.5% | SK-MEL-5 melanoma 73.7% | UACC-62 melanoma 64.5% | SK-MEL-28 melanoma 83.2%

C[C@]12CCc3nc(-c4ccc(O)c(O)c4)sc3C1=CC[C@@H]1[C@@H]2CC[C@]2(C)C(=O)CC[C@@H]12
inactive: HT29 colon 77.7% | SNB-75 CNS 92.3% | SNB-19 CNS 75% | U251 CNS 40.5% | PC-3 prostate 34.3% | SK-MEL-5 melanoma 78.5% | UACC-62 melanoma 91.5% | LOX IMVI melanoma 89.1% | SK-MEL-28 melanoma 84.6%

CC(=O)Cc1ccc2c(c1)OCO2
inactive: HT29 colon 98.6% | SNB-75 CNS 117% | SNB-19 CNS 98.8% | U251 CNS 103% | PC-3 prostate 106% | UACC-62 melanoma 103% | LOX IMVI melanoma 100% | SK-MEL-28 melanoma 130%

CC1=CC(=O)CCC12CCOC2=O (stereo not drawn)
inactive: HT29 colon 101% | SNB-75 CNS 91.3% | U251 CNS 99.1% | PC-3 prostate 111% | SK-MEL-5 melanoma 103% | UACC-62 melanoma 87% | LOX IMVI melanoma 95.6% | SK-MEL-28 melanoma 95.9%
